Data as given in PubChem BioAssay AID2732 (Emory University Molecular Libraries Screening Center, 2010).
In all, about 220,000 compounds went through this assay and about 8,200 (3.7%) were called active.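 Rule for the calls: active = compounds that reduced the stress-induced luciferase reporter signal by more than about 70% of percent inhibition (limit read from the data); inactive = the rest.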 For the sample, actives were picked, then their nearest neighbours and some compounds at random.

test: inhibitors of CHOP promoter induction, primary screen, cell-based, unfolded protein response, luciferase reporter (AID 2732); conditions: CHO-K1 CHOP-promoter luciferase, tunicamycin-induced, 15-18 h; at 10 µM; stronger effect = higher value;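 note: 0% = tunicamycin plus vehicle and 100% = wells without tunicamycin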

SMILES	inhibition
COc1ccc(CCN(C)CCN2C(=O)c3ccccc3C2=O)cc1OC	-9.23% (inactive)
O=C(Oc1ccccc1)c1ccc2nccnc2c1	-6.68% (inactive)
CC(=O)NCc1ccc(S(=O)(=O)NC2CCN(Cc3ccccc3)CC2)cc1	-10.7% (inactive)
CC(C)(C)NC(=O)NC(=O)COC(=O)CCC1CCCCC1	80.2% (active)
O=C(CCl)Nc1ccc(Sc2ccc(NC(=O)CCl)cc2)cc1	106% (active)
O=C(C(Cc1ccccc1)n1cccc1)N1CCN(C2CCCCC2)CC1 (stereo unspecified)	72.6% (active)
CC(CO)(CO)NC(=O)c1ccc(=O)[nH]n1	0.5% (inactive)
CC(=O)NC(CC(=O)Nc1nccs1)c1ccccc1 (stereo unspecified)	-2.49% (inactive)
O=C(Nc1nnc(SCc2c(Cl)cccc2Cl)s1)c1cccc([N+](=O)[O-])c1	30.6% (inactive)
CC1=NN(C(=O)Cc2ccc(C)cc2)C(O)(c2cccnc2)C1 (stereo unspecified)	73.8% (active)
O=C(CCc1ccccc1)NNc1ccc(F)cc1	4.92% (inactive)
O=C(CCNc1n[nH]c(=O)[nH]c1=O)N/N=C\c1ccc(Br)cc1	-14.4% (inactive)
Cc1nn(-c2ccccc2)c(C)c1C(=O)OCC(=O)NC(=O)NC1CCCCC1	71.2% (active)
O=c1[nH]c(SCc2cccc(F)c2)nc2ccccc12	8.81% (inactive)
O=[N+]([O-])c1ccc(N2CCSCC2)cc1O	13.8% (inactive)
Cc1ccc(-c2nn(-c3ccccc3)cc2/C=C/C(=O)Nc2cccc(S(N)(=O)=O)c2)cc1	88.3% (active)
NS(=O)(=O)c1ccc(CNC(=O)c2cnccn2)cc1	-3.79% (inactive)
O=C(Nc1ccccc1)O/N=C1/CCCc2occc21	-8.45% (inactive)
Cc1cc(NC(=O)/C=C/C(=O)N(CC(=O)NC2CCCC2)c2ccc(F)cc2)no1	-11.4% (inactive)
COc1cc(SC#N)ccc1N=Cc1c(C)[nH]n(-c2ccc(C)cc2)c1=O	107% (active)
Cc1nc2nc(SCC(=O)c3ccccc3)[nH]c2cc1Br	-0.2% (inactive)
O=C(Nc1ccccc1)C1CC(=O)n2c(nc3ccccc32)N1 (stereo unspecified)	3.28% (inactive)
Cc1cc(F)ccc1NC(=O)C(C)n1c2ccccc2c2nc(=O)cc(C)n21 (stereo unspecified)	-2.79% (inactive)
Cc1cc(Nc2ccc(Cl)cc2)nc(N2CCOCC2)n1	0.58% (inactive)

SMILES	inhibition
CCOC(=O)N1CCN(CC(=O)Nc2cc(C)nn2-c2nc3ccccc3s2)CC1	-20.6% (inactive)
COc1ccccc1N1CCN(C(=O)c2ccc(S(=O)(=O)N3CCCCC3)cc2)CC1	10.2% (inactive)
Cc1c(C(=O)N(Cc2ccccc2)Cc2cccnc2)cnn1-c1ccc(F)cc1	0% (inactive)
O=C(O)c1ccccc1OCc1ccccc1Cl	-5.39% (inactive)
CCOC(=O)c1ccc(S(=O)(=O)N(CCO)Cc2cc3cc(OC)c(OC)cc3[nH]c2=O)cc1	23.6% (inactive)
CCOC(=O)Cn1c(=O)oc2cc(S(=O)(=O)NCC3CCCO3)ccc21 (stereo unspecified)	22.5% (inactive)
O=C(Nc1ccc2c(c1)OCCO2)c1ccoc1	0.05% (inactive)
CCCn1c(C)cc(/C=C(\C#N)C(=O)OCC(=O)Nc2cc(OC)c(OC)c(OC)c2)c1C	9.36% (inactive)
O=C(CN1CCN(S(=O)(=O)c2ccc(F)cc2)CC1)Nc1ccccc1F	14.5% (inactive)
CCc1ccc2nc(Nc3ncc(C(C)=O)c(C)n3)nc(C)c2c1	1.13% (inactive)
CCCC(=O)Nc1ccc(C(=O)NCCCn2ccnc2)cc1	73.7% (active)
Cc1ccc(S/C(=N\S(=O)(=O)c2ccc(Cl)cc2)c2ccccc2)cc1	85.7% (active)
O=C(O)CC12CC3CC(C1)CC(n1ncc(NCc4ccc(F)cc4)c(Cl)c1=O)(C3)C2	-5.94% (inactive)
COc1ccc(CNC(=O)C(Cc2ccccc2)n2cccc2)cc1 (stereo unspecified)	9.45% (inactive)
Cc1ccc(C)c(S(=O)(=O)N2CCN(CC(=O)Nc3ccc([N+](=O)[O-])cc3)CC2)c1	42% (inactive)
CCOC(=O)c1ccccc1NS(=O)(=O)c1ccc(OC)cc1	9.25% (inactive)
Cc1ccc(S(=O)(=O)N(C)CC(=O)OCC(=O)Nc2ccccc2)cc1	-0.65% (inactive)
CC(C)(C)c1nc(NCC2CCCO2)c2nnn(Cc3ccccc3)c2n1 (stereo unspecified)	71.1% (active)
Cc1cccc(S(=O)(=O)CC(=O)Nc2nc(-c3ccccc3)cs2)c1	-8.42% (inactive)
C=CCNc1ncnc2ccc(Br)cc12	27.4% (inactive)
Cc1nnc(SCC(=O)N/N=C/c2cn(-c3ccccc3)nc2-c2ccc(F)cc2)n1-c1ccccc1	97.1% (active)
O=C(/C(=C/c1cccc(Cl)c1)c1nc2ccccc2[nH]1)c1ccccc1	92.6% (active)
Fc1ccc(/C=N/Nc2nc(-c3cccnc3)nc3ccccc23)cc1	1.02% (inactive)
O=C(NCCCc1ccccc1)C1CCC(CNc2c(N3CCCCC3)c(=O)c2=O)CC1 (stereo unspecified)	0.92% (inactive)

SMILES	inhibition
CCO[C@@H]1OC(C(=O)NC2CC2)=C[C@H](C)[C@H]1CCCO	0.64% (inactive)
Cc1ccc(NC(=O)Nc2nnc(-c3ccncc3)s2)cc1	40.9% (inactive)
CCC1=C/C(=C\c2ccc3c(c2)OCO3)C(=O)S1	47.3% (inactive)
CCC(=O)c1ccc(OCC(O)CN2CCN(c3cccc(C(F)(F)F)c3)CC2)cc1 (stereo unspecified)	84.2% (active)
Cc1ccc(-c2nc(SCC(=O)Nc3ccccc3OC(F)F)c3c(C)c(C(=O)O)sc3n2)cc1	101% (active)
N#CCCCn1c(O)c(N=NC(=O)C(O)c2ccccc2)c2ccccc21 (stereo unspecified)	11.1% (inactive)
O=C(/C=C/Nc1ccc(S(=O)(=O)Nc2cnc3ccccc3n2)cc1)c1cccnc1	12.4% (inactive)
CCC(C)Cn1c(O)cc2nn(-c3nc4ccccc4s3)c(=O)c-2c1C (stereo unspecified)	83.7% (active)
Cc1cc(N2CCN(C)CC2)nc2ccc(NC(=S)N3CCOCC3)cc12	2.29% (inactive)
O=C(NNC(=S)NC1CC2CCC1C2)c1ccc(Cl)cc1 (stereo unspecified)	-10.6% (inactive)
CCOc1cc2c(Cl)ncnc2c(OCC)c1OCC	23.1% (inactive)
CCOc1cc(/C=N/O)cc(Br)c1OC	23.6% (inactive)
COc1ccc(-c2nn(C)c(=O)c3ccccc23)cc1CNC(=O)C1CCCCC1	4.54% (inactive)
Cc1onc(-c2c(Cl)cccc2Cl)c1C(=O)NNC(=O)c1c(-c2c(Cl)cccc2Cl)noc1C	-2.75% (inactive)
Clc1ccccc1CSc1nnc(-c2ccco2)c(-c2ccco2)n1	71.2% (active)
Cc1ccc(NC(=S)N2CCCC(c3ccccc3)=N2)cc1	16.8% (inactive)
COc1ccc(S(=O)(=O)Nc2ccc(O)c(Sc3nc4ccccc4s3)c2)cc1	13.3% (inactive)
O=C1C(Cc2ccc(O)cc2)NC(=S)N1Cc1ccccc1 (stereo unspecified)	-7.09% (inactive)
S=C(NCCc1ccccc1)NCc1ccccc1Cl	76.7% (active)
COc1ccc(Nc2nc(Cl)nc(NCc3ccco3)n2)cc1	85% (active)
CCOC(=O)C1=C(CN2CCCCCC2)NC(=O)NC1c1cccc([N+](=O)[O-])c1 (stereo unspecified)	-12.3% (inactive)
O=C(CCc1ccccc1)Nc1ncc([N+](=O)[O-])s1	-9.45% (inactive)
CC#CC[N+](C)(C)CCCCCC	-9.84% (inactive)
COc1ccc2c(c1)C(C)=CC(C)(C)N2C(=O)Nc1ccccc1	7.45% (inactive)

SMILES	inhibition
Cc1cnc(NC(=O)CSc2nnc(C)s2)s1	22.4% (inactive)
S=C(NCc1cccnc1)Nc1ccc(Cl)cc1Cl	2.87% (inactive)
Nc1nnnn1/N=C/c1cc([N+](=O)[O-])ccc1O	6.19% (inactive)
C=CCNC(=O)CSc1nc2scc(-c3ccco3)c2c(=O)n1CC=C	-19.4% (inactive)
N=C(N)SCc1cccc2ccccc12	35.6% (inactive)
NNC(=O)COc1ccc(C2SCCS2)cc1	18.6% (inactive)
CN(C)C(=O)c1coc2nc3ccccc3nc12	20.5% (inactive)
CCOC(=O)c1c(C2CC2)csc1NC(=O)CSCc1c(C)noc1C	50.5% (inactive)
CCn1c(SCC(=O)N/N=C/c2ccccc2OCC(=O)O)nnc1-c1ccc(C(C)(C)C)cc1	4.75% (inactive)
COc1cccc(NC(=O)CN2CCN(c3nc(-c4cccc(OC)c4)cs3)CC2)c1	19.3% (inactive)
Cc1ccc(-c2c[n+](=O)c3c(n2[O-])CCC3)cc1	17.5% (inactive)
COc1ccc(NC(=S)NCCNC(C)=O)cc1	-5.59% (inactive)
Cc1[nH]n(C)c(=O)c1N=Nc1ccc(S(C)(=O)=O)cc1	7.35% (inactive)
COCCNC(=O)CCCn1c(=O)c2ccccc2n(Cc2cccc([N+](=O)[O-])c2)c1=O	-6.2% (inactive)
O=C(c1ccc(Cl)cc1)N1N=C(c2ccccn2)CC1(O)C(F)(F)F (stereo unspecified)	6.12% (inactive)
COc1cccc(Nc2nnc(SCC(=O)N3CC(=O)Nc4ccccc43)s2)c1	-4.27% (inactive)
CCOc1cc2[nH]c(=S)n(Cc3ccc(C(=O)NCCOC)cc3)c(=O)c2cc1OCC	9.91% (inactive)
Cc1ccccc1NC(=S)Nc1cccc([N+](=O)[O-])c1	4.63% (inactive)
CCC(C)Sc1nc(C)nc2c1c(=O)n(C)c(=O)n2C (stereo unspecified)	82.4% (active)
CC(C)(C)n1cnnc1Sc1ccc([N+](=O)[O-])cn1	12.9% (inactive)
N/C(=N\OC(=O)CCCC(=O)O)c1ncc(C(F)(F)F)cc1Cl	6.09% (inactive)
Cc1ccc(-n2cnc3ncnc(-c4ccccc4)c32)cc1	-3.5% (inactive)
O=C(NN1C(=O)C2CCCCC2C1=O)c1ccco1 (stereo unspecified)	6.45% (inactive)
CCOc1ccc2c(c1)C(c1ccc(C)cc1)=NNC(c1ccc(C)cc1)=N2	37.2% (inactive)
